# Data as given in the supplement of paper PMC13392028.
# Whole data set: some 4,100 sequences, median “RBNS R-value (6-mer enrichment in protein-bound RNA vs input library)” near 0.96, cut for the highest 2% near 2.4. This is one part of a sample in which the highest values are shown more often than they occur.
# Test system: PyIESI-1 RRM domain (Plasmodium yoelii PY17X_0911200 aa 795-956, GST fusion)
# Test: RBNS R-value (6-mer enrichment in protein-bound RNA vs input library) (ratio); higher = stronger binding preference; the methods of the paper give 50 / 100 / 500 nM protein instead
# Description: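 RNA Bind-n-Seq: recombinant GST-tagged IESI-1 RRM domain was incubated at room temperature with a random 40-nt in vitro transcribed RNA library at 250, 500 or 1000 nM protein. Bound RNA was pulled down on glutathione beads and sequenced. R-value is the enrichment of each 6-mer in the bound RNA relative to the input library. Each 6-mer sits inside the random 40-mer context, not as an isolated oligo. Values are replicate 1 only.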
Sequence,RBNS R-value (protein concentration: 250 nM),RBNS R-value (protein concentration: 500 nM),RBNS R-value (protein concentration: 1000 nM)
UUCGAU,1.93,1.95,2.08
UCGAAU,0.871,0.871,0.846
GGAGUU,0.958,0.98,0.948
UGAUAA,4.34,4.21,4.69
UGAUUC,6.24,5.67,5.91
CAUUUC,0.888,0.94,1
AACAUA,0.429,0.465,0.417
GUAAGU,0.66,0.682,0.638
CAUUGC,1.1,1.11,1.11
UUUACC,0.764,0.778,0.794
GUUGAU,4.02,3.81,3.96
CGUGCU,0.967,0.973,0.954
GAUAUU,1.57,1.65,1.77
CAUGAU,5.84,5.36,5.72
AGAUCA,0.82,0.812,0.814
GCGAUU,2.19,2.21,2.28
UGGAUC,0.876,0.876,0.852
GAUUGU,1.51,1.5,1.51
AAUGGU,0.878,0.894,0.881
AGGAUA,0.874,0.876,0.848
UCGAUA,1.17,1.23,1.29
CCUGAC,1.32,1.33,1.34
CAUGCA,0.757,0.762,0.774
UGAUUU,7.9,7.06,7.22
